# The list is not random: actives were taken first. Their share in the collection is about 3.1%.
# SUMO Mot1 rescue = yeast Mot1-301 growth rescue at high temperature, primary screen, SUMOylation pathway inhibitor project, S. cerevisiae, ATP luminescence, 38.5C; 320,000 tested, 1% active; S. cerevisiae Mot1-301 growth rescue; percent above DMSO median, 100 means doubled; AID 2716, 2010; growth rescue, % at 18.8 µM;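 active = every valid replicate shows activation above 250% relative to neutral control wells; inactive = the rest, any valid replicate at or below 250%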
# NadD inh = inhibitors of S. aureus NadD, primary screen, biochemical, colorimetric, uHTS | Nicotinate-nucleotide adenylyltransferase NadD (Staphylococcus aureus N315) | purified NadD enzyme, colorimetric absorbance read-out | inhibition, % at 20 µM | 360,000 tested, 0.78% active | AID 602399, 2012; in the data active = inhibition above about 26%
# FAS-TE inh = FAS thioesterase domain inhibitors, primary screen, biochemical, fluorescence intensity, uHTS; Fatty acid synthase (Homo sapiens), P49327; recombinant FAS-TE, OMFH fluorogenic substrate, fluorescence endpoint; inhibition, % at 15 µM; 360,000 tested, 0.67% active; AID 602261, 2012;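 active = compounds whose normalised, plate-corrected inhibition of enzyme fluorescence in the single-dose primary screen is 50% or more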
# ATG4B inhibitor = ATG4B protease inhibitors, primary screen, biochemical, fluorescence, uHTS; ATG4B cleavage of LC3-PLA2, NBD-HPC fluorescence, 1 h; inhibition, % at 8.33 µM; 340,000 tested, 0.51% active; in the data active = inhibition above about 40%
# Target sequence (Q9Y4P1 whole entry, looked up): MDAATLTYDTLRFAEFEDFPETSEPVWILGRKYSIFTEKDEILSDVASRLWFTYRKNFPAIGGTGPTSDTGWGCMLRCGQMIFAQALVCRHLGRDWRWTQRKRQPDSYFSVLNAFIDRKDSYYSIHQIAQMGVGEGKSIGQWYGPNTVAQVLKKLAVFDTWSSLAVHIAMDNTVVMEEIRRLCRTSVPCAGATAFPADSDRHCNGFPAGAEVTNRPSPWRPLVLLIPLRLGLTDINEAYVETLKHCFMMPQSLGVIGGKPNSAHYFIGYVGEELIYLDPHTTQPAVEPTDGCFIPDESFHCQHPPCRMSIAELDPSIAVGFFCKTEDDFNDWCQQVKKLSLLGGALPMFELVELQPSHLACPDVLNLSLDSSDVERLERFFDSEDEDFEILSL
# Calb FLC = C. albicans growth inhibition with fluconazole, primary screen, CaCi-2 strain, Alamar Blue fluorescence. C. albicans CaCi-2 (fluconazole-resistant clinical isolate) + fluconazole, 48 h. growth inhibition, % (no concentration beside the values). 300,000 tested, 0.57% active. AID 1979, 2009;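 active = growth inhibition above about 58% in most replicates, limit read from the data, passing the limit was not always enough; inconclusive = exactly half the replicates above a set limit; inactive = most replicates below a set limit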;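 note: all wells also contain fluconazole at 8 µg/ml as a sub-toxic cotreatment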
# FAS-TE conf = FAS thioesterase domain inhibitors, confirmation, biochemical, fluorescence intensity, single concentration. shares compounds with FAS-TE inh. recombinant FAS-TE, OMFH fluorogenic substrate. inhibition, % at 15 µM. 2,300 tested, 45% active. AID 624325, 2012;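 active = compounds inhibiting the enzyme by at least 50% at 15 µM in any one of the replicates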
# Hits are given with their value; 0 = inactive; ? = inconclusive; - = no result given.
SMILES,SUMO Mot1 rescue,NadD inh,FAS-TE inh,ATG4B inhibitor,Calb FLC,FAS-TE conf
O=C(NCC1CCCCC1)c1cc([N+](=O)[O-])ccc1Cl,0,0,51.0,0,0,56.0
CCOc1ccc2cc(C3CC(c4ccco4)=NN3S(=O)(=O)c3ccccc3)c(Cl)nc2c1 (stereo not given),0,0,0,0,0,-
O=C(Nc1ccc2c(c1)OCCO2)C(c1ccnc2ccccc12)N1CCN(c2ccc(C(F)(F)F)cn2)CC1 (stereo not given),-,0,92,-,-,0
O=C(Nc1nnc(C2CC2)s1)C1Cc2ccccc2CN1C(=O)c1ccco1 (stereo not given),0,0,0,0,0,-
O=C(Oc1cccc(/C=N/Nc2nc(Nc3ccccc3)nc(N3CCOCC3)n2)c1)c1ccco1,0,0,62,0,0,0
O=C(COC(=O)c1cccc([N+](=O)[O-])c1)NCc1cccs1,0,0,52,0,0,63
CCCCCCCCn1ccc(=N)cc1,0,0,0,0,0,-
COc1ccc(CNC(=O)C[C@H]2C[C@H](C(=O)N3CCCCC3)[C@@]3(CCc4ccccc4)c4[nH]c5ccc(Cl)cc5c4CCN3C2=O)cc1OC,-,0,69.4,0,-,0
CCCc1cc(C(=O)Nc2cccc([N+](=O)[O-])c2)cs1,0,0,52,0,0,41
Cc1ccc(Cn2c(N3CCN(C)CC3)nc3c2c(=O)[nH]c(=O)n3C)cc1,0,0,0,0,0,-
COc1ccc([C@@H]2CC(=O)[C@@H]3CN(S(=O)(=O)c4ccc(C)cc4)[C@H](c4ccccc4)C[C@@H]3N2S(=O)(=O)c2ccccc2)cc1,-,0,77,-,-,0
COc1ccc2[nH]c(=O)c(CN(Cc3cccs3)C(=S)Nc3cccc(C)c3)cc2c1,0,0,72,0,0,0
O=C(CCNC(=O)c1ccco1)NCc1ccc(F)cc1,0,0,0,0,-,-
NC(CSC(c1ccccc1)(c1ccccc1)c1ccccc1)C(=O)O (stereo not given),-,0,0,0,-,-
O=C(NNc1ccc(-c2csnn2)cc1)c1ccccc1C(F)(F)F,0,0,0,0,0,-
Cc1c(CC(=O)N2CCC(C(=O)O)CC2)c(=O)oc2cc3c(cc12)CCC1(CCCCC1)O3,0,0,0,0,0,-
COc1ccccc1C/C(N)=N/OC(=O)c1ccc(C)c([N+](=O)[O-])c1,0,0,0,0,0,-
C[C@@]12C(=O)Nc3cc(F)c(F)cc3C(=O)N1[C@H]1c3cc(Cl)ccc3OC[C@@H]1[C@@H]2c1ccccc1,0,0,74,0,-,0
C=CCN1C(=O)c2ccc(C(=O)N(CC)CC(=O)Nc3c(F)cccc3F)cc2C1=O,0,0,0,0,0,-
CCN1C(=O)[C@H]2[C@@H](c3ccc(-c4cccc(Cl)c4)cc3)N[C@@](CC(C)C)(C(=O)OC)[C@H]2C1=O,0,0,52,0,-,0
CC(OC(=O)C1CCCCC1)C(=O)Nc1cccc([N+](=O)[O-])c1 (stereo not given),0,0,0,0,-,-
COc1ccc2nc3n(c(=O)c2c1)-c1cc2ccccc2cc1C(=O)NC3Cc1ccccc1 (stereo not given),-,0,78,-,-,0
COc1cccc(-c2c(C(=O)N/N=C(\C)c3ccco3)nnn2-c2nonc2N)c1,0,0,0,0,0,-
Cc1ccccc1CS(=O)(=O)c1ncc(Cl)c(C(=O)Nc2ccc(F)cc2)n1,316,0,50,0,0,0
O=C(Nc1nc(-c2ccc(S(=O)(=O)N3CCCC3)cc2)cs1)c1ccco1,0,0,70,0,0,65
COc1ccc(CN2CCNC(=O)C2CC(=O)NCCc2nc(C)c(C)s2)c(OC)c1 (stereo not given),0,0,0,0,0,-
CCOc1ccc(S(=O)(=O)N(CC)CC)cc1NC(=O)c1ccc(N2CCCC2=O)cc1,0,0,0,0,0,-
